The structures appear in SMILES notation.

In one assay the target is AMP-activated protein kinase, AMPK (Homo sapiens) (UniProt P54646+O43741+P54619+Q9UGJ0+Q9Y478+Q13131+Q9UGI9). The experiment in a line: AMP-dependent Kinase enzyme assay. An in vitro enzyme assay that detects ADP turnover that is directly proportional to AMPK activity. This uses naive AMPK that is activated during the assay with MK-8722. The format is functional. The arrangement: scale not given: direction of the effect not stated beside the values. The conditions noted are these: 30 µM.
As for `O=C(NCC1CC1)[C@@H]1CCO[C@@H]2CCN(Cc3ccco3)C[C@H]21`, the Percent Effect came out at 1.99%.
Regarding `CC(C)Nc1ncnc2c1CCN(C(=O)c1ccncc1F)CC2`, the Percent Effect was determined as 0.552%.
Still for that read-out and setting: to `Cc1nc[nH]c1CN1C[C@@H]2CC[C@H](C1)N(C(=O)CCNS(C)(=O)=O)C2` belongs -15.6%; to `O=C(N[C@@H]1CN(c2ncccn2)C[C@@H]2CCCO[C@@H]21)c1cnccn1`, 1.89%; to `CNc1cncc(C2CCCN2Cc2ccccn2)n1` (stereo not drawn), 3.64%.
Same read-out and setting: to `Fc1ccc2[nH]c(C3CCCN3CCc3ccccn3)nc2c1` (stereo not drawn) belongs -4.31%.
In the case of `CS(=O)(=O)NCc1cn2c(n1)CN(C(=O)c1ccc[nH]1)CC2`, the Percent Effect was found to be 14.2%.
Regarding `O=C(CCNS(=O)(=O)c1ccccc1)NCc1ccoc1`, the Percent Effect was -0.901%.
For `O=C(NCc1ccc(-n2cncn2)nc1)c1ccoc1`, the Percent Effect was -18.3%.
For `Cn1ccnc1CN1CCC2(CC(=O)N(c3cccc(F)c3)C2)C1` (stereo not drawn), the Percent Effect turned out to be 15%.
Still for that read-out and setting: to `CC(C)c1nc2n(n1)CC(NCc1nc(-c3cccnc3)no1)CC2` (stereo not drawn) belongs -1.93%.
On the same count and under the same terms, to `O=C(NCc1nnc2n1CCCC2)N1CCc2ccccc2C1` belongs -3.15%; to `Cc1oc(C)c(C(=O)N2CCCN(Cc3cscn3)CC2)c1C`, 7.44%.
Still for that read-out and setting: as for `COc1c(CNC2CCN(C(=O)C3CC3)CC2)c(C(C)C)nn1C`, the figure is -4.53%; as for `CN(C)C(=O)c1ccc(CNC(=O)NCCN(C)C2CCCC2)cc1`, -9.52%.
For the molecule `CC(C(=O)N1CCCN(Cc2ccc(C#N)cc2)CC1)n1ccnc1` (stereo not drawn), the Percent Effect was -24.4%.
Same read-out and setting: to `CCOc1ccccc1C(CC(=O)Nc1ccc(C)cn1)NC(C)=O` (stereo not drawn) belongs 7.35%.
For the molecule `CC(C)COC(C)C(=O)NCc1ccc(OC(C)C)nc1` (stereo not drawn), the Percent Effect was -0.374%.
The same measure, in the same setting: to `O=C(CNCCn1cccn1)NCC1(c2ccccc2)CC1` belongs 8.25%; to `O=C(NC1CCC1)[C@@H]1C[C@@H]2CCN(Cc3cccs3)C[C@@H]2O1`, 10.9%.
Same read-out and setting: as for `CN(C)CC1(O)CCN(S(=O)(=O)c2ccc(F)cc2)C1` (stereo not drawn), the figure is 6.17%; as for `Cc1ncsc1-c1nnc(C2CCN(Cc3ccc(F)cc3)CC2)o1`, 20%; as for `Cc1ncc(CN(C)CC2CCCN2c2cccnn2)s1` (stereo not drawn), -16.7%.
The same measure, in the same setting: to `CN(C)CCn1c(=O)oc2ccc(NC(=O)CC(C)(C)C)cc21` belongs -6.21%; to `O=C(NCC(O)c1ccccc1Cl)c1cccc(-n2cnnn2)c1` (stereo not drawn), -3.34%; to `COCC(NC(=O)c1cnn(C)c1)c1cccc(C(F)(F)F)c1` (stereo not drawn), -3.2%.
Regarding `CC(C)c1nc(C2CCCN2Cc2ccno2)no1` (stereo not drawn), the Percent Effect was -0.797%.
The same measure, in the same setting: to `CN1CCN(Cc2cscn2)CC(C(=O)N(C)C)C1` (stereo not drawn) belongs -6.4%; to `N#Cc1ccc(CN2CCN(C(=O)C3CCC3)[C@@H]3CS(=O)(=O)C[C@@H]32)cc1`, 3.66%; to `O=C(NC1CC1)[C@@H]1CCO[C@@H]2CCN(Cc3ccsc3)C[C@H]21`, 8.56%.
Same read-out and setting: as for `COC1CCN(C(=O)c2c(Cl)c3ccccc3n2C)CC1`, the figure is 0.805%.
Regarding `OC(CN1CCOCC1)c1ccc(OC(F)(F)F)cc1` (stereo not drawn), the Percent Effect amounted to 35.5%.
The same measure, in the same setting: to `CCOCCN1CCN(Cc2nc(C3CC3)no2)CC1CC` (stereo not drawn) belongs 6.32%.
On the same count and under the same terms, to `CCOC(CC)C(=O)NCCC(=O)N1CCN(c2ncccn2)CC1` (stereo not drawn) belongs 4.87%; to `CN(Cc1ccsc1)C(=O)c1cc2c([nH]c1=O)CCCC2=O`, -2.3%.
On the same count and under the same terms, to `CC(C)CCN1CN=C(NS(=O)(=O)c2ccc(F)cc2)NC1` belongs 4.23%; to `COCCN1C[C@@H]2CCCO[C@@H]2[C@H](N(C)Cc2ccco2)C1`, 1.93%.
As for `CN(Cc1cnn(C)c1)C(=O)NC1CCN(c2ncccn2)CC1`, the Percent Effect stood at 1.2%.
For the molecule `Cc1nc(C2CCCN2CC(=O)N2CCCc3ccccc32)no1` (stereo not drawn), the Percent Effect was -3.99%.

The target in the next assay is Sialic acid-binding Ig-like lectin 9 (Homo sapiens) (UniProt Q9Y336). The experiment in a line: Hs-Siglec9 ALPHAscreen SOP 20170721. The conditions noted are these: 10 µM. The arrangement: scale not given: direction of the effect not stated beside the values.
Chain of Sialic acid-binding Ig-like lectin 9 (Homo sapiens) (Q9Y336 whole entry): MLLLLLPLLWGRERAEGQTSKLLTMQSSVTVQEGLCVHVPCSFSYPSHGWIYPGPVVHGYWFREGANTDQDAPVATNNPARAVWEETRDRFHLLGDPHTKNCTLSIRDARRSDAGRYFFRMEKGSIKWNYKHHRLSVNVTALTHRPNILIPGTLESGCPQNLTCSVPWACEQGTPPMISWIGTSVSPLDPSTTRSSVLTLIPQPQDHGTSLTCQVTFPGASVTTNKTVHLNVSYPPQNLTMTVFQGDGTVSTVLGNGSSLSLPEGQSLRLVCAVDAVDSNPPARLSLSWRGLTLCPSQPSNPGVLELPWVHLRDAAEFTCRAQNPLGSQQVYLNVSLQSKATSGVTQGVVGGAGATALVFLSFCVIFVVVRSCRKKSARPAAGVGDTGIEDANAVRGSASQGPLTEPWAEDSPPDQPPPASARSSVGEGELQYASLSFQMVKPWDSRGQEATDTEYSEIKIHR
Turning to `O=C(NCC1CC1)[C@@H]1CCO[C@@H]2CCN(Cc3ccco3)C[C@H]21`, the Percent Effect was -4.47%.
The same measure, in the same setting: as for `CC(C)Nc1ncnc2c1CCN(C(=O)c1ccncc1F)CC2`, the figure is -7.16%; as for `Cc1nc[nH]c1CN1C[C@@H]2CC[C@H](C1)N(C(=O)CCNS(C)(=O)=O)C2`, 26.7%; as for `O=C(N[C@@H]1CN(c2ncccn2)C[C@@H]2CCCO[C@@H]21)c1cnccn1`, 11.3%.
Same read-out and setting: as for `CNc1cncc(C2CCCN2Cc2ccccn2)n1` (stereo not drawn), the figure is 7.85%; as for `Fc1ccc2[nH]c(C3CCCN3CCc3ccccn3)nc2c1` (stereo not drawn), 9.65%; as for `CS(=O)(=O)NCc1cn2c(n1)CN(C(=O)c1ccc[nH]1)CC2`, 2.3%.
Still for that read-out and setting: as for `O=C(CCNS(=O)(=O)c1ccccc1)NCc1ccoc1`, the figure is 7.78%.
For `O=C(NCc1ccc(-n2cncn2)nc1)c1ccoc1`, the Percent Effect turned out to be 31.6%.
On the same count and under the same terms, as for `Cn1ccnc1CN1CCC2(CC(=O)N(c3cccc(F)c3)C2)C1` (stereo not drawn), the figure is -4.43%; as for `CC(C)c1nc2n(n1)CC(NCc1nc(-c3cccnc3)no1)CC2` (stereo not drawn), -12.6%; as for `O=C(NCc1nnc2n1CCCC2)N1CCc2ccccc2C1`, 2.59%.
Same read-out and setting: to `Cc1oc(C)c(C(=O)N2CCCN(Cc3cscn3)CC2)c1C` belongs -1.26%; to `COc1c(CNC2CCN(C(=O)C3CC3)CC2)c(C(C)C)nn1C`, -2.41%; to `CN(C)C(=O)c1ccc(CNC(=O)NCCN(C)C2CCCC2)cc1`, -5.04%.
On to `CC(C(=O)N1CCCN(Cc2ccc(C#N)cc2)CC1)n1ccnc1` (stereo not drawn), for which the Percent Effect was -5.95%.
The same measure, in the same setting: to `CCOc1ccccc1C(CC(=O)Nc1ccc(C)cn1)NC(C)=O` (stereo not drawn) belongs 5.85%; to `CC(C)COC(C)C(=O)NCc1ccc(OC(C)C)nc1` (stereo not drawn), 1.85%; to `O=C(CNCCn1cccn1)NCC1(c2ccccc2)CC1`, 8.53%.
Still for that read-out and setting: to `O=C(NC1CCC1)[C@@H]1C[C@@H]2CCN(Cc3cccs3)C[C@@H]2O1` belongs -2.43%.
Same read-out and setting: to `CN(C)CC1(O)CCN(S(=O)(=O)c2ccc(F)cc2)C1` (stereo not drawn) belongs -4.76%; to `Cc1ncsc1-c1nnc(C2CCN(Cc3ccc(F)cc3)CC2)o1`, -0.16%; to `Cc1ncc(CN(C)CC2CCCN2c2cccnn2)s1` (stereo not drawn), 0.813%.
As for `CN(C)CCn1c(=O)oc2ccc(NC(=O)CC(C)(C)C)cc21`, the Percent Effect is 19.3%.
The same measure, in the same setting: to `O=C(NCC(O)c1ccccc1Cl)c1cccc(-n2cnnn2)c1` (stereo not drawn) belongs 14.3%; to `COCC(NC(=O)c1cnn(C)c1)c1cccc(C(F)(F)F)c1` (stereo not drawn), -6.41%; to `CC(C)c1nc(C2CCCN2Cc2ccno2)no1` (stereo not drawn), 8.93%.
Same read-out and setting: to `CN1CCN(Cc2cscn2)CC(C(=O)N(C)C)C1` (stereo not drawn) belongs -0.543%; to `N#Cc1ccc(CN2CCN(C(=O)C3CCC3)[C@@H]3CS(=O)(=O)C[C@@H]32)cc1`, 3.04%; to `O=C(NC1CC1)[C@@H]1CCO[C@@H]2CCN(Cc3ccsc3)C[C@H]21`, 0.445%.
The same measure, in the same setting: to `COC1CCN(C(=O)c2c(Cl)c3ccccc3n2C)CC1` belongs 8.11%; to `OC(CN1CCOCC1)c1ccc(OC(F)(F)F)cc1` (stereo not drawn), -1.38%.
As to `CCOCCN1CCN(Cc2nc(C3CC3)no2)CC1CC` (stereo not drawn), the Percent Effect was determined as 25.2%.
On the same count and under the same terms, to `CCOC(CC)C(=O)NCCC(=O)N1CCN(c2ncccn2)CC1` (stereo not drawn) belongs 5.24%; to `CN(Cc1ccsc1)C(=O)c1cc2c([nH]c1=O)CCCC2=O`, 9.82%; to `CC(C)CCN1CN=C(NS(=O)(=O)c2ccc(F)cc2)NC1`, 1.92%.
As to `COCCN1C[C@@H]2CCCO[C@@H]2[C@H](N(C)Cc2ccco2)C1`, the Percent Effect is -6.59%.
Still for that read-out and setting: to `CN(Cc1cnn(C)c1)C(=O)NC1CCN(c2ncccn2)CC1` belongs -4.13%.
On to `Cc1nc(C2CCCN2CC(=O)N2CCCc3ccccc32)no1` (stereo not drawn), for which the Percent Effect was determined as 5.27%.

For the origin of these results see ChEMBL document CHEMBL3988442, “University of Dundee, Small-Polar-MMV Screening Library” (2021).
